# Data taken from PubChem BioAssay (NCI).
# About 79,000 compounds went through this panel and 15% of them were active in at least one assay; those are over-represented in the sample as a whole. A number with no mark means an inactive call. No stated cut-off is given here; in the data, active means growth inhibition above about 70%; inactive means the rest.
# Assay: NCI Yeast Anticancer Drug Screen. Data for the mgt1 strain (AID 153)
# Conditions: S. cerevisiae mgt1 mutant growth inhibition; at 3.7 µM; stronger effect = higher value
# Summary of the method: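 Growth inhibition relative to vehicle controls was scored for the mgt1 yeast strain after compound exposure.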
row,Compound,growth inhibition
1,S=C(S)NN1CCOCC1,39%
2,COc1cc2c3c(cccc3c1)C(=O)N(CCN(C)C)C2=O,-22%
3,COC(=O)C1=C(C)NC(C)=C(C(=O)OCCCN2CCC(c3ccccc3)(c3ccccc3)CC2)C1c1cccc([N+](=O)[O-])c1 (stereo not drawn),22%
4,c1ccc2c(c1)Oc1cccc3cccc-2c13,-8%
5,CN(C)CCOc1ccc2c(c1)C/C(=C/c1ncc([N+](=O)[O-])n1C)C2=O,36%
6,Cc1ccc(CCC2=CCCc3c2ccc2ccccc32)cc1,-3%
7,CNC(=O)OCc1c(COC(=O)NC)c(-c2ccc(Cl)c(Cl)c2)n2c1CCC2,-73%
8,Clc1ccccc1C1OC1c1ccccc1Cl (stereo not drawn),-90%
9,O=[N+]([O-])c1cc(CCl)ccc1CCl,2%
10,O=C1C=CC(=O)c2c(O)c(Nc3ccc(OC(F)(F)F)cc3)c(Cl)c(O)c21,16%
11,S=c1[nH]nc(Nc2ccc(Cl)cc2)s1,-7%
12,Cn1ccnc1Oc1ccc(Cl)cc1,-5%
13,BrCc1cccc2ccc3cccc(CBr)c3c12,0%
14,O=C1c2ccccc2-c2nc3ccccc3nc21,-43%
15,CCCCCCCCCCCCCCCCCCNC,25%
16,Oc1ccc(NCn2c(=S)sc3ccccc32)cc1,17%
17,O=C1C2CC[C@@H]3C(=O)C(Cl)(Cl)[C@@H]3CCC2C1(Cl)Cl (stereo partly drawn),-1%
18,CC[n+]1ccc2c(C)c3[nH]c4ccc(O)cc4c3c(C)c2c1,-14%
